One test has as its target T1, SFRS15 (Homo sapiens, UniProt O95104).
T1 sequence: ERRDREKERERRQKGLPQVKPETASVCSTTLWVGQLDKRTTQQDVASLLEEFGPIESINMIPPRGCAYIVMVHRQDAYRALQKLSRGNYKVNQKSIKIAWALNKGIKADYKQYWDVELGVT
Put plainly: protein domain microarray probed with biotinylated miRNA; Domain array: 20 mM Tris-HCl pH 7.4, 200 mM KCl, 0.2 mM EDTA, 0.05% NP40, 2 ug/ul heparin, overnight 4 C. ORF array: PBS pH 7.0 with RNase inhibitor, 100 ng RNA; high values mean tight binding. The conditions noted are these: ssRNA.
Chain of RBPMS2 (Q6ZRY4 10-130): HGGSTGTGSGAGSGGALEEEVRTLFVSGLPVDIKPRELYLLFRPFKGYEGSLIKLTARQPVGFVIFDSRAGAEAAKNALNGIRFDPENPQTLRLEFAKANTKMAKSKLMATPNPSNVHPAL
Chain of PTBP2 (Q9UKA9 40-531): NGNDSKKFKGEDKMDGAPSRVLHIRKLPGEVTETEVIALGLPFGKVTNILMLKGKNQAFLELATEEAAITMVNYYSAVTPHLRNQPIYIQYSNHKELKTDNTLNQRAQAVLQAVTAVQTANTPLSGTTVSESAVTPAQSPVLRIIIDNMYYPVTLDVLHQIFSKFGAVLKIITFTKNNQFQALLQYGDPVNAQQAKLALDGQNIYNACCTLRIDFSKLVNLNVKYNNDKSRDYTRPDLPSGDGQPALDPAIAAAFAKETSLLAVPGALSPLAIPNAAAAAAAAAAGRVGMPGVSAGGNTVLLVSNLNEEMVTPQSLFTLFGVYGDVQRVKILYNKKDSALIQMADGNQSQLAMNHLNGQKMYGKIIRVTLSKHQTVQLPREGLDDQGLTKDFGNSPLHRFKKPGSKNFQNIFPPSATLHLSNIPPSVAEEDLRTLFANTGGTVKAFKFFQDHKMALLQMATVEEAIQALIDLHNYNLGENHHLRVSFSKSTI
For AGAGGUAGUAGGUUGCAUAGUU, the binding signal came out at 153 ± 14.1 fluorescence intensity.
As to UAGCUUAUCAGACUGAUGUUGA, the binding signal stood at 22.3 ± 2.16 fluorescence intensity.
On the same count and under the same terms, the same measure for UGAGGUAGUAGGUUGUAUAGUU: 46.2 ± 1.86 fluorescence intensity; for UGAGGUAGUAGGUUGUAUGGUU: 154.2 ± 0.983 fluorescence intensity.
The sequence UGAGGUAGUAGGUUGUGUGGUU registered a binding signal of 289 ± 27.3 fluorescence intensity.
Turning to CAGUGCAAUGAUGAAAGGGCAU, the binding signal worked out at 141 ± 12.5 fluorescence intensity.

The next test deals with RBMY1D / RBMY1E (Homo sapiens, UniProt P0DJD3). The test is described as above. The note with it: ssRNA.
Chain of RBMY1D / RBMY1E (P0DJD3 1-110): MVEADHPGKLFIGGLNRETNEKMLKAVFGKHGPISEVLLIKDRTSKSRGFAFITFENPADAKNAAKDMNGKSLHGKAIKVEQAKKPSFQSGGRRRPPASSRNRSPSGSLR
Take AGAGGUAGUAGGUUGCAUAGUU: the binding signal came out at 2080 ± 121 fluorescence intensity.
On to UAGCUUAUCAGACUGAUGUUGA, for which the binding signal came to 817.2 ± 6.26 fluorescence intensity.
Sequence UGAGGUAGUAGGUUGUAUAGUU came in with a binding signal of 892 ± 33.6 fluorescence intensity.
On the same count and under the same terms, for UGAGGUAGUAGGUUGUAUGGUU the value was 1480 ± 96.8 fluorescence intensity.
Regarding UGAGGUAGUAGGUUGUGUGGUU, the binding signal came out at 1420 ± 19.5 fluorescence intensity.
For CAGUGCAAUGAUGAAAGGGCAU, the binding signal is 1280 ± 58.5 fluorescence intensity.

For another test, the target named is SF2 (Homo sapiens, UniProt Q07955). The description is as above. The note with it: ssRNA.
Chain of SF2 (Q07955 1-220): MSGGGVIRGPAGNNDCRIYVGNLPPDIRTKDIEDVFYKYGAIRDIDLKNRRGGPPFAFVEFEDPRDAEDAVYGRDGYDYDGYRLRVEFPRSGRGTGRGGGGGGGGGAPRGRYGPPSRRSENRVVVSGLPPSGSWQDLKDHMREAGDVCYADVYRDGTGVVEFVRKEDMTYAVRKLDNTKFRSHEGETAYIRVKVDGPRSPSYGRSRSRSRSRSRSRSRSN
AGAGGUAGUAGGUUGCAUAGUU had a binding signal of 925 ± 29.4 fluorescence intensity.
In the case of UAGCUUAUCAGACUGAUGUUGA, the binding signal came out at 126 ± 12.9 fluorescence intensity.
In the case of UGAGGUAGUAGGUUGUAUAGUU, the binding signal was 70.4 ± 4.98 fluorescence intensity.
Take UGAGGUAGUAGGUUGUAUGGUU: the binding signal was found to be 700 ± 28 fluorescence intensity.
Turning to UGAGGUAGUAGGUUGUGUGGUU, the binding signal was 895.8 ± 6.29 fluorescence intensity.
In turn, CAGUGCAAUGAUGAAAGGGCAU returned a binding signal of 702.4 ± 1.9 fluorescence intensity.

A further test addresses PTBP2 (Homo sapiens, UniProt Q9UKA9). Described as above. The note with it: ssRNA.
The sequence AGAGGUAGUAGGUUGCAUAGUU displayed a binding signal of 96.6 ± 13.3 fluorescence intensity.
UAGCUUAUCAGACUGAUGUUGA: the binding signal came out at 23.2 ± 6.02 fluorescence intensity.
On the same count and under the same terms, for UGAGGUAGUAGGUUGUAUAGUU the value was 49.5 ± 9.89 fluorescence intensity; for UGAGGUAGUAGGUUGUAUGGUU, 147 ± 8.05 fluorescence intensity.
Regarding UGAGGUAGUAGGUUGUGUGGUU, the binding signal came to 166 ± 17.3 fluorescence intensity.
The same measure, in the same setting: for CAGUGCAAUGAUGAAAGGGCAU the value was 55.4 ± 5.87 fluorescence intensity.

The target in the next test is SR140 (Homo sapiens, UniProt O15042). The test is described as above. The conditions noted are these: ssRNA.
Chain of SR140 (O15042 250-375): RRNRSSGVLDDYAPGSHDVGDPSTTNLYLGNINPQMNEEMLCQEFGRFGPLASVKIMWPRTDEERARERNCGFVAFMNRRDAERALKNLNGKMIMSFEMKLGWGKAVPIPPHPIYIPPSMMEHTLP
Sequence AGAGGUAGUAGGUUGCAUAGUU gave a binding signal of 142.1 ± 1.25 fluorescence intensity.
The sequence UAGCUUAUCAGACUGAUGUUGA showed a binding signal of 21.9 ± 3.08 fluorescence intensity.
Turning to UGAGGUAGUAGGUUGUAUAGUU, the binding signal was 32 ± 0.467 fluorescence intensity.
For UGAGGUAGUAGGUUGUAUGGUU, the binding signal stood at 80.2 ± 12.3 fluorescence intensity.
Take UGAGGUAGUAGGUUGUGUGGUU: the binding signal worked out at 149 ± 8.63 fluorescence intensity.
The same measure, in the same setting: the same measure for CAGUGCAAUGAUGAAAGGGCAU: 43.9 ± 3.02 fluorescence intensity.

The next test addresses T2, RBM22 (Homo sapiens, UniProt Q9NW64).
T2 sequence: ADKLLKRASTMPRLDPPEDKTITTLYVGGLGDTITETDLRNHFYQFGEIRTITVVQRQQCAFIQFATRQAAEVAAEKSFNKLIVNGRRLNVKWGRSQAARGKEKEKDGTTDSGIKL
Described as above. The note with it: ssRNA.
The sequence AGAGGUAGUAGGUUGCAUAGUU displayed a binding signal of 71.81 ± 0.233 fluorescence intensity.
Sequence UGAGGUAGUAGGUUGUAUAGUU yielded a binding signal of 25.7 ± 2.21 fluorescence intensity.
In turn, UGAGGUAGUAGGUUGUAUGGUU registered a binding signal of 113.1 ± 0.177 fluorescence intensity.
The same measure, in the same setting: the same measure for UGAGGUAGUAGGUUGUGUGGUU: 126 ± 31.8 fluorescence intensity.
Sequence CAGUGCAAUGAUGAAAGGGCAU returned a binding signal of 52.6 ± 1.44 fluorescence intensity.

A further test addresses RBPMS2 (Homo sapiens, UniProt Q6ZRY4). The description is as above. The note with it: ssRNA.
Sequence AGAGGUAGUAGGUUGCAUAGUU showed a binding signal of 1780 ± 12.1 fluorescence intensity.
For the sequence UAGCUUAUCAGACUGAUGUUGA, the binding signal was 37.6 ± 9.28 fluorescence intensity.
Consider UGAGGUAGUAGGUUGUAUAGUU, for which the binding signal was 118 ± 2.62 fluorescence intensity.
Take UGAGGUAGUAGGUUGUAUGGUU: the binding signal was 434 ± 21.2 fluorescence intensity.
UGAGGUAGUAGGUUGUGUGGUU came in with a binding signal of 515 ± 10.3 fluorescence intensity.
CAGUGCAAUGAUGAAAGGGCAU had a binding signal of 1650 ± 53.9 fluorescence intensity.

For another test, the target named is T3, SFRS3 (Homo sapiens, UniProt P84103).
T3 sequence: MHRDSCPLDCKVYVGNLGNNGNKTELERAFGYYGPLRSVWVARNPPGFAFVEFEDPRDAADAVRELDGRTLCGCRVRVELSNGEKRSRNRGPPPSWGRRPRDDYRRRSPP
Described as above. The conditions noted are these: ssRNA.
Sequence AGAGGUAGUAGGUUGCAUAGUU had a binding signal of 324.4 ± 0.806 fluorescence intensity.
Consider UAGCUUAUCAGACUGAUGUUGA, for which the binding signal turned out to be 34.7 ± 4.07 fluorescence intensity.
On to UGAGGUAGUAGGUUGUAUAGUU, for which the binding signal worked out at 37.7 ± 9.2 fluorescence intensity.
Sequence UGAGGUAGUAGGUUGUAUGGUU displayed a binding signal of 235 ± 17.9 fluorescence intensity.
Take UGAGGUAGUAGGUUGUGUGGUU: the binding signal worked out at 276 ± 12.7 fluorescence intensity.
Regarding CAGUGCAAUGAUGAAAGGGCAU, the binding signal stood at 219 ± 8.61 fluorescence intensity.

For a further test, the target named is T4, TRSPAP1 (Homo sapiens, UniProt Q9NX07).
T4 sequence: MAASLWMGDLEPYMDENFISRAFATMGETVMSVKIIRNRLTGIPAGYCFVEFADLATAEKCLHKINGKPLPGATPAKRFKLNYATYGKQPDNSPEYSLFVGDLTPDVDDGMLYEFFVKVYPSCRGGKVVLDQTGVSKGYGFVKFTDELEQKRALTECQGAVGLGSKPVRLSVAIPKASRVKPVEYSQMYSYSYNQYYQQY
Described as above. The note with it: ssRNA.
As for AGAGGUAGUAGGUUGCAUAGUU, the binding signal came out at 351 ± 8.57 fluorescence intensity.
Still for that read-out and setting: the same measure for UAGCUUAUCAGACUGAUGUUGA: 45.5 ± 1.42 fluorescence intensity; for UGAGGUAGUAGGUUGUAUAGUU: 79.2 ± 10.3 fluorescence intensity; for UGAGGUAGUAGGUUGUAUGGUU: 269 ± 24.3 fluorescence intensity.
UGAGGUAGUAGGUUGUGUGGUU showed a binding signal of 332 ± 22.4 fluorescence intensity.
The sequence CAGUGCAAUGAUGAAAGGGCAU had a binding signal of 84.1 ± 10.6 fluorescence intensity.

The record behind these values is paper PMC11574364.
